# Results reported in publication PMC7862700, “An all-to-all approach to the identification of sequence-specific readers for epigenetic DNA modifications on cytosine”.
# What was measured:
# Assay in all cases: DAPPL (digital affinity profiling via proximity ligation, sequencing); 10 mM Tris-HCl pH 7.5, 50 mM NaCl, 1 mM DTT, 4% glycerol, room temperature, 30 min; GST-TFs on glutathione beads, 16-mer random dsDNA library, 0.1% formaldehyde crosslink after washing; high values mean tight binding
# FEV = target: T1, FEV (Homo sapiens, UniProt Q99581 1-238); settings: protein: recombinant; tags: N-terminal GST; dsDNA, one strand shown
# T1 sequence: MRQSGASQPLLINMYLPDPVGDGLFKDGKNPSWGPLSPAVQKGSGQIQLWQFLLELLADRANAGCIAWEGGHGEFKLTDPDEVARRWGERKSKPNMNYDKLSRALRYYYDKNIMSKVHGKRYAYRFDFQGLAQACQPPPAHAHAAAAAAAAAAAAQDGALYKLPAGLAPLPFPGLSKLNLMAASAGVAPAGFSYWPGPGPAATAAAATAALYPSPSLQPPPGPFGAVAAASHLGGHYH
# In short: (§1)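 Each value of binding signal is a hexamer's read frequency for a factor divided by the same hexamer's frequency in the tag-only sample. Barcoded, bead-captured GST fusions of human transcription factors made in yeast were pooled with that sample and incubated with 200 nmole of a random double-stranded 16-mer DNA library in Tris/NaCl/DTT/glycerol buffer at room temperature for 30 min. Washing, 0.1% formaldehyde crosslinking, proximity ligation, PCR and Illumina NextSeq500 sequencing followed.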
# ETV5 = ETV5 (Homo sapiens, UniProt P41161 1-510); settings: protein: recombinant; tags: N-terminal GST; dsDNA, one strand shown
# ETV5, sequence (P41161 whole entry): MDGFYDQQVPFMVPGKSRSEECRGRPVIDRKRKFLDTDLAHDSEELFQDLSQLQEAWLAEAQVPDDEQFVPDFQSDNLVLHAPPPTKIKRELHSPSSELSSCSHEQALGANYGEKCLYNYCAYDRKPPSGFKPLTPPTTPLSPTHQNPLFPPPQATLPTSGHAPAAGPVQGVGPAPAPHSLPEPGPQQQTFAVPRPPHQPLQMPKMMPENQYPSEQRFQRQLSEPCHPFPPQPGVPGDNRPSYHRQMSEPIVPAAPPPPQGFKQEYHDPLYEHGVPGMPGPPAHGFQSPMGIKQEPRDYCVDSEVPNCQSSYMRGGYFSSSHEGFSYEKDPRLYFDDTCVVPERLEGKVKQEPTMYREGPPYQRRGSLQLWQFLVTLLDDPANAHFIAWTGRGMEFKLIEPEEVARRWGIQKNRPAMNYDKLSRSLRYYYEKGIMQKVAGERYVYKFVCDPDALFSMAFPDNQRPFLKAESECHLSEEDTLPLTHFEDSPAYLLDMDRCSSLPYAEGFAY
# In short: as §1
# HSF1 = HSF1 (Homo sapiens, UniProt Q00613 1-529); settings: protein: recombinant; tags: N-terminal GST; chain copies: 3; dsDNA, one strand shown
# HSF1, sequence (Q00613 whole entry): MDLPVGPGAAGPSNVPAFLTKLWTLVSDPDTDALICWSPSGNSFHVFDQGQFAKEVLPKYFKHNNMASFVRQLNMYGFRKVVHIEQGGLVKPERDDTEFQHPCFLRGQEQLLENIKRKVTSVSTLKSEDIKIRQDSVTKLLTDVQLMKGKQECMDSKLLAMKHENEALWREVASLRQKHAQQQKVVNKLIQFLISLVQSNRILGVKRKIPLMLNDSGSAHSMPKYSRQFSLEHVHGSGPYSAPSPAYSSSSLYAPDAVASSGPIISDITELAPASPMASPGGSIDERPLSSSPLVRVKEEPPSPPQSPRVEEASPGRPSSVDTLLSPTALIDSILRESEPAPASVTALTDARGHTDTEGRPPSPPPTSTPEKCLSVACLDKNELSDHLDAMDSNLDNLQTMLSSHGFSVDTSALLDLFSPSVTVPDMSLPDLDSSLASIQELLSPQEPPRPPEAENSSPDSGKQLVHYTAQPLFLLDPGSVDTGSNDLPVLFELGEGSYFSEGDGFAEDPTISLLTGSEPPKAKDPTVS
# In short: as §1
# SPIC = target: T2, SPIC (Homo sapiens, UniProt Q8N5J4 1-248); settings: protein: recombinant; tags: N-terminal GST; dsDNA, one strand shown
# T2 sequence: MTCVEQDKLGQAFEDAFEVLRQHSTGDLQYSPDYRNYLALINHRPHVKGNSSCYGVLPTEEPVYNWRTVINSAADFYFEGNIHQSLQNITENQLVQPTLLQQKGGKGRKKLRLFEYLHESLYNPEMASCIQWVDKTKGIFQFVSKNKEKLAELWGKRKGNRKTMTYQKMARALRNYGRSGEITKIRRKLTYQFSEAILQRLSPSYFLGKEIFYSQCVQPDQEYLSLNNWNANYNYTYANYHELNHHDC
# In short: as §1
# ELF4 = ELF4 (Homo sapiens, UniProt Q99607 1-663); settings: protein: recombinant; tags: N-terminal GST; dsDNA, one strand shown
# ELF4, sequence (Q99607 whole entry): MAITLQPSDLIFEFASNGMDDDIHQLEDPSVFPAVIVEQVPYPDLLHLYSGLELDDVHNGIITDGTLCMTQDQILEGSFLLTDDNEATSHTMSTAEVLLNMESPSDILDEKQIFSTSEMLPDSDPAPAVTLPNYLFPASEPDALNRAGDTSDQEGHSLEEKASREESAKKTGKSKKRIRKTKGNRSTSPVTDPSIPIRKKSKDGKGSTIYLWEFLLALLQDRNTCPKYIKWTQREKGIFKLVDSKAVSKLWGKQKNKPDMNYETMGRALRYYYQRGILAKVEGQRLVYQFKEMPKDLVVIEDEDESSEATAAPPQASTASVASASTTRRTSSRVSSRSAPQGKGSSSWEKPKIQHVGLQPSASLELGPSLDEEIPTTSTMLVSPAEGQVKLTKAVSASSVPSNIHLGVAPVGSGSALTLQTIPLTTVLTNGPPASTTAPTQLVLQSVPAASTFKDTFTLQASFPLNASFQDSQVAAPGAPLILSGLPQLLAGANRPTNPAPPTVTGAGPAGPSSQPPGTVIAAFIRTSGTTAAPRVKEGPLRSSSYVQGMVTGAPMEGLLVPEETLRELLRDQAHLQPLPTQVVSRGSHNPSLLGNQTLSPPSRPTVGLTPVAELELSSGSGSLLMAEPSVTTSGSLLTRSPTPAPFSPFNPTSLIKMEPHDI
# In short: as §1
# ELK4 = target: T3, ELK4 (Homo sapiens, UniProt P28324-2 1-405); settings: protein: recombinant; tags: N-terminal GST; dsDNA, one strand shown
# T3 sequence: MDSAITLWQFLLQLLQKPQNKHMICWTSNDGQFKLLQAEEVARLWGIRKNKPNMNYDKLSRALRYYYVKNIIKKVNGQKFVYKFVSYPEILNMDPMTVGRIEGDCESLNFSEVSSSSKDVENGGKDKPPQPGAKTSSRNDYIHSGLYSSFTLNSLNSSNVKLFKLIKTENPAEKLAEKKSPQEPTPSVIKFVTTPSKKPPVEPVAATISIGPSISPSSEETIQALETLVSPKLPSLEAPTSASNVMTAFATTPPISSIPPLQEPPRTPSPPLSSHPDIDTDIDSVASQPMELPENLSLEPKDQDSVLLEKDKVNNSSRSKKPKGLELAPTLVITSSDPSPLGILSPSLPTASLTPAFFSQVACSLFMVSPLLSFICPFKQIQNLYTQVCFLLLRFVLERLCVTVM
# In short: as §1
# ETV2 = target: T4, ETV2 (Homo sapiens, UniProt O00321 1-342); settings: protein: recombinant; tags: N-terminal GST; dsDNA, one strand shown
# T4 sequence: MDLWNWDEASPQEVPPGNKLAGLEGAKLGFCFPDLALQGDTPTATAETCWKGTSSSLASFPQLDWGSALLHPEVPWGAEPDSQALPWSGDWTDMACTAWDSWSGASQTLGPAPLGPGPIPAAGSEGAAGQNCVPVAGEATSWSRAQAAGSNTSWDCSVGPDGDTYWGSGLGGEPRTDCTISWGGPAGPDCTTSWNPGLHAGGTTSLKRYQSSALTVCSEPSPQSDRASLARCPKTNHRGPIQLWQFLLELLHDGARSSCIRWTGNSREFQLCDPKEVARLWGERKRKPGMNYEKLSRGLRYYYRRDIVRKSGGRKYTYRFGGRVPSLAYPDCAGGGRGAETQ
# In short: as §1
# ELF3 = target: T5, ELF3 (Homo sapiens, UniProt P78545 1-371); settings: protein: recombinant; tags: N-terminal GST; dsDNA, one strand shown
# T5 sequence: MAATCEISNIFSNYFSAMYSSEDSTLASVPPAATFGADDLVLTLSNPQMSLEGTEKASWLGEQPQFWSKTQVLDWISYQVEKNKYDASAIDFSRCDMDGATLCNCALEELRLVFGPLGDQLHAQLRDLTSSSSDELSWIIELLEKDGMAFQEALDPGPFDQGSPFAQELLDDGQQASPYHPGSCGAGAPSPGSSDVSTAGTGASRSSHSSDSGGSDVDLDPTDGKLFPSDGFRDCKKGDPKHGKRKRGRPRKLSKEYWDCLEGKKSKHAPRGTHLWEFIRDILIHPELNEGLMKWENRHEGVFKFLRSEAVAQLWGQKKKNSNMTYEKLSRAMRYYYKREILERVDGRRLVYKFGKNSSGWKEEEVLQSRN
# In short: as §1
# CRX = CRX (Homo sapiens, UniProt O43186 1-299); settings: protein: recombinant; tags: N-terminal GST; dsDNA, one strand shown
# CRX, sequence (O43186 whole entry): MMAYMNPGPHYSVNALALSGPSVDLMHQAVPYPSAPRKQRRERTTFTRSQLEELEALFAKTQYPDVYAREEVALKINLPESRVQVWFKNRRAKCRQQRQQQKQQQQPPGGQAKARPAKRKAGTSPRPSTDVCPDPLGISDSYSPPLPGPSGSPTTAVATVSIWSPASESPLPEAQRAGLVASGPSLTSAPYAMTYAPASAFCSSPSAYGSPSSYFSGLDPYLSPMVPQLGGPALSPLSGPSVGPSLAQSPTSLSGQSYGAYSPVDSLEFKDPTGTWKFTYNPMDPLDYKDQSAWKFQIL
# In short: as §1
# ETV1 = ETV1 (Homo sapiens, UniProt P50549 1-477); settings: protein: recombinant; tags: N-terminal GST; dsDNA, one strand shown
# ETV1, sequence (P50549 whole entry): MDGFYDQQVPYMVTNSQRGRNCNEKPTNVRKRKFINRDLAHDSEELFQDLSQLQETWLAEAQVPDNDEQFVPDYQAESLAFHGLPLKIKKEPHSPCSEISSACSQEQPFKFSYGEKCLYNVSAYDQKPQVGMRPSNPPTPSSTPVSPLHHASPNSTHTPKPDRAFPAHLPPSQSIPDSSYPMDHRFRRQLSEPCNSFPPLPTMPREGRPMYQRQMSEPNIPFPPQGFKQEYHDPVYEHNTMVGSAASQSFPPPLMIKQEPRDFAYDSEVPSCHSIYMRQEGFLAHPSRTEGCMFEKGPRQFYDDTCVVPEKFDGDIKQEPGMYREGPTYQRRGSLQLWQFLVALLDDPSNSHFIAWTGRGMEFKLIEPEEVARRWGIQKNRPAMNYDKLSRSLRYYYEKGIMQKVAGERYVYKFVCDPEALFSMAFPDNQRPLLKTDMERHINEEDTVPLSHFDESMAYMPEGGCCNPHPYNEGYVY
# In short: as §1
# ERF = target: T6, ERF (Homo sapiens, UniProt P50548 1-548); settings: protein: recombinant; tags: N-terminal GST; dsDNA, one strand shown
# T6 sequence: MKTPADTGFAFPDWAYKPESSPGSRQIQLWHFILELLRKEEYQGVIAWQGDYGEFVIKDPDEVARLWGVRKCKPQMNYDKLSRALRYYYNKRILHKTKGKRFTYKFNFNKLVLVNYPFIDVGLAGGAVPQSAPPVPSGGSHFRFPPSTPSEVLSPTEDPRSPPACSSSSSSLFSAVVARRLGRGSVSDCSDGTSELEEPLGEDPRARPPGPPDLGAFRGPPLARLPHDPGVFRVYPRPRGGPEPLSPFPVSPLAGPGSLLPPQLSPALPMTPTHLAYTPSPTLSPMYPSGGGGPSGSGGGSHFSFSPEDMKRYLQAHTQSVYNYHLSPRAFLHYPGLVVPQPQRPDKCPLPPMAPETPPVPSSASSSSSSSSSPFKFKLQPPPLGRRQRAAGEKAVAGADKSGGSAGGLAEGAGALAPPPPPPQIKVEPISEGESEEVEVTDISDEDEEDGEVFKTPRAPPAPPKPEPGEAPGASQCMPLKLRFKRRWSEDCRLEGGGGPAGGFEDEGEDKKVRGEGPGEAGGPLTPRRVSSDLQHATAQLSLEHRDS
# In short: as §1
# ETV3L = target: T7, ETV3L (Homo sapiens, UniProt Q6ZN32 1-361); settings: protein: recombinant; tags: N-terminal GST; dsDNA, one strand shown
# T7 sequence: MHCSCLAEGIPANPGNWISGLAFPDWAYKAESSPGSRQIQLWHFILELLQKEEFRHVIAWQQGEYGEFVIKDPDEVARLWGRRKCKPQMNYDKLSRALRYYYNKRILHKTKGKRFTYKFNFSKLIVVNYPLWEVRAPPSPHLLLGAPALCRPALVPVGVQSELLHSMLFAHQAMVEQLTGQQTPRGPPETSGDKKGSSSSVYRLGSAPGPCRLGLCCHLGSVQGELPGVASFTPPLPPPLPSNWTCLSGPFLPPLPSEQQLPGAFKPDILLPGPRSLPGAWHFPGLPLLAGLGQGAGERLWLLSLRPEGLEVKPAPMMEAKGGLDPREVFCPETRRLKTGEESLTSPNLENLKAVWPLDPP
# In short: as §1
# ETS2 = target: T8, ETS2 (Homo sapiens, UniProt P15036 1-469); settings: protein: recombinant; tags: N-terminal GST; dsDNA, one strand shown
# T8 sequence: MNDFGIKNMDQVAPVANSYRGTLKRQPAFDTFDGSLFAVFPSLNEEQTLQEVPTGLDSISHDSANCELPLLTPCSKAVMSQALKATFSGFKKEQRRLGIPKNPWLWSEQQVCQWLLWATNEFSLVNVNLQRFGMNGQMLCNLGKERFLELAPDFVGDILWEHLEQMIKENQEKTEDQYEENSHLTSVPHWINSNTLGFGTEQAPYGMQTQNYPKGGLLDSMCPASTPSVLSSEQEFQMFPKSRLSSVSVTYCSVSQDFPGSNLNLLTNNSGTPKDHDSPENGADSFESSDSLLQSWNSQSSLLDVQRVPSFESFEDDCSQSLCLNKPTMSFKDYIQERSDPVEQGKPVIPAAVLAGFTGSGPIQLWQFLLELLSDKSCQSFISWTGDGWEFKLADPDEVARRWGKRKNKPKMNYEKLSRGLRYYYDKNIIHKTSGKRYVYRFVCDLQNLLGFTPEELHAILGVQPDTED
# In short: as §1
# SPDEF = target: T9, SPDEF (Homo sapiens, UniProt O95238 1-335); settings: protein: recombinant; tags: N-terminal GST; dsDNA, one strand shown
# T9 sequence: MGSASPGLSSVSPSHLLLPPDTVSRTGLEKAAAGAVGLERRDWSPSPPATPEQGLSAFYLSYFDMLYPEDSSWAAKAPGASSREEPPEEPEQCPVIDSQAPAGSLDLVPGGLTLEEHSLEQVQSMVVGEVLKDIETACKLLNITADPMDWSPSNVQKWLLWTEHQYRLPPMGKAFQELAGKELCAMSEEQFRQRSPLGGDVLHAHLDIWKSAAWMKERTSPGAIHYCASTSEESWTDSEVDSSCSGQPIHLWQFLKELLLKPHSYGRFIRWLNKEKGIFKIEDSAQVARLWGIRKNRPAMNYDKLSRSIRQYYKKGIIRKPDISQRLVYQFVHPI
# In short: as §1
# ETV7 = target: T10, ETV7 (Homo sapiens, UniProt Q9Y603 1-341); settings: protein: recombinant; tags: N-terminal GST; dsDNA, one strand shown
# T10 sequence: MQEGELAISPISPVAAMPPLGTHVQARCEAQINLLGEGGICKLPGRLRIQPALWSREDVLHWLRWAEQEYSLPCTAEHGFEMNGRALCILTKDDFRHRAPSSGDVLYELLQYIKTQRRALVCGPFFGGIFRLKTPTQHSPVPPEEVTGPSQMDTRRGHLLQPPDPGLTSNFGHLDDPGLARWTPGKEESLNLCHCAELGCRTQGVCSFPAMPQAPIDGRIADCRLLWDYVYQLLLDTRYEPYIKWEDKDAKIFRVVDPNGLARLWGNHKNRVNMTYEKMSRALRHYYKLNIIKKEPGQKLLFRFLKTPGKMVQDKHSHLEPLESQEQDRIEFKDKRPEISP
# In short: as §1
# ELF5 = target: T11, ELF5 (Homo sapiens, UniProt Q9UKW6-2 1-255); settings: protein: recombinant; tags: N-terminal GST; dsDNA, one strand shown
# T11 sequence: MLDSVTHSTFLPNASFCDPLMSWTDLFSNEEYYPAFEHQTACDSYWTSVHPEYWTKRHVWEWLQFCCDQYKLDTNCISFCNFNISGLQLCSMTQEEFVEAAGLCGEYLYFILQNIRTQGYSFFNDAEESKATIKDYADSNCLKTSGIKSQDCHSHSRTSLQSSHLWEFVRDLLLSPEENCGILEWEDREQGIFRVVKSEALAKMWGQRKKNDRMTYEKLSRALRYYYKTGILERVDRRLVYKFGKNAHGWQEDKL
# In short: as §1
# ETV3 = target: T12, ETV3 (Homo sapiens, UniProt P41162-2 1-143); settings: protein: recombinant; tags: N-terminal GST; dsDNA, one strand shown
# T12 sequence: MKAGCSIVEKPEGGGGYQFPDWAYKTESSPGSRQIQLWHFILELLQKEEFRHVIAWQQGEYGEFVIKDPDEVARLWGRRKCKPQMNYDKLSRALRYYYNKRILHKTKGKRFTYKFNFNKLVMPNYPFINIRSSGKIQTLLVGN
# In short: as §1
# ETV6 = ETV6 (Homo sapiens, UniProt P41212 1-452); settings: protein: recombinant; tags: N-terminal GST; dsDNA, one strand shown
# ETV6, sequence (P41212 whole entry): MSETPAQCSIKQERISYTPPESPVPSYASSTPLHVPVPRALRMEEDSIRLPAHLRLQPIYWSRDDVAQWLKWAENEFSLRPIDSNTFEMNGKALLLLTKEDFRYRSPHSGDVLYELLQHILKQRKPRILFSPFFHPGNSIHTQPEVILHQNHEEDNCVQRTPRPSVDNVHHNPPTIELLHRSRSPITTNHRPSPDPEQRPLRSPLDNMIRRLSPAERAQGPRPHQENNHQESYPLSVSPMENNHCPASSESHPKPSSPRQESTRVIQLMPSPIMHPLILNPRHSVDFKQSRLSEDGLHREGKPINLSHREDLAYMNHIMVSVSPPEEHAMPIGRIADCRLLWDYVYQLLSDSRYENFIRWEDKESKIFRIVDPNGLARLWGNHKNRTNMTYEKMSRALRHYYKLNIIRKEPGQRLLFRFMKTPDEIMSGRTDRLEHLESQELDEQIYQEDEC
# In short: as §1
sequence,measurement,setting,value
TTGTTC,binding signal,FEV,"1.43 fold enrichment (6-mer frequency, TF over GST control)"
same,binding signal,ETV5,"1.48 fold enrichment (6-mer frequency, TF over GST control)"
same,binding signal,HSF1,"1.89 fold enrichment (6-mer frequency, TF over GST control)"
same,binding signal,SPIC,"1.48 fold enrichment (6-mer frequency, TF over GST control)"
same,binding signal,ELF4,"1.37 fold enrichment (6-mer frequency, TF over GST control)"
same,binding signal,ELK4,"1.48 fold enrichment (6-mer frequency, TF over GST control)"
same,binding signal,ETV2,"1.48 fold enrichment (6-mer frequency, TF over GST control)"
same,binding signal,ELF3,"1.33 fold enrichment (6-mer frequency, TF over GST control)"
same,binding signal,CRX,"1.43 fold enrichment (6-mer frequency, TF over GST control)"
same,binding signal,ETV1,"1.49 fold enrichment (6-mer frequency, TF over GST control)"
same,binding signal,ERF,"1.63 fold enrichment (6-mer frequency, TF over GST control)"
same,binding signal,ETV3L,"1.44 fold enrichment (6-mer frequency, TF over GST control)"
same,binding signal,ETS2,"1.33 fold enrichment (6-mer frequency, TF over GST control)"
same,binding signal,SPDEF,"1.48 fold enrichment (6-mer frequency, TF over GST control)"
same,binding signal,ETV7,"1.44 fold enrichment (6-mer frequency, TF over GST control)"
same,binding signal,ELF5,"1.55 fold enrichment (6-mer frequency, TF over GST control)"
same,binding signal,ETV3,"1.52 fold enrichment (6-mer frequency, TF over GST control)"
same,binding signal,ETV6,"1.46 fold enrichment (6-mer frequency, TF over GST control)"
